This note sets out measurements from PubChem BioAssay AID624256 (NMMLSC, 2012).

SMILES strings stand for the structures. In all, about 360,000 compounds went through this assay and about 3,700 (1%) were called active. Roughly 2% stayed inconclusive and do not appear here.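 The calls were made as follows: active = normalized GFP-positive differentiation at or above the plate's own cutoff, the solvent-only control mean plus 3 SD; inconclusive = no clear call, values can overlap the other calls; inactive = the rest.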 This excerpt belongs to a sample that is enriched for actives.

The nature of the experiment: induction of myeloid progenitor differentiation, primary screen, cell-based, flow cytometry, MLPCN library (AID 624256).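 As to GFP+ MAC1+ double positive: cells exposed to compound for four days before flow analysis.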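 As to normalized GFP-positive differentiation: cells exposed to compound for four days before flow analysis; 0% = DMSO wells and 100% = fulvestrant positive control at 5 µM.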 As to conditions: ER-HoxA9 myeloid progenitors, lysozyme-GFP differentiation, at 10 µM; GFP+ MAC1+ double positive: measured here: differentiation confirmed by MAC1 staining, stronger effect = higher value; normalized GFP-positive differentiation: stronger effect = higher value. Background: Flow cytometry measures light scatter and fluorescence of single cells or particles in a stream.
For `CC(C)Nc1nc(NCCOc2ccccc2Cl)c2sccc2n1`, the GFP+ MAC1+ double positive was determined as 1% and the compound was called inactive.

As for `Cc1ccc(-n2c(SCC(=O)Nc3ncc(Cl)cc3Cl)nc3ccccc32)cc1`, the GFP+ MAC1+ double positive was 11.5% and the normalized GFP-positive differentiation was 162% (active).

In the case of `Cc1ccc(-c2nc(C#N)c(NCCCn3ccnc3)o2)cc1`, the GFP+ MAC1+ double positive stood at 2.5% and the normalized GFP-positive differentiation is 10.9% (active).

As to `CCc1nc2oc3ccccc3c(=O)c2c(=O)n1Cc1ccc(OC)cc1`, the GFP+ MAC1+ double positive was 3.7% and the normalized GFP-positive differentiation is 16.2% (active).

For `CCc1nc2ccc(C(=O)Nc3cccc(OC)c3)cn2c1N(CCC(C)C)CCN(C)C`, the GFP+ MAC1+ double positive worked out at 1.2% and the outcome was inactive.

Consider `CC1CCN(C(=O)c2ccc(S(=O)(=O)Cc3cc(F)ccc3F)c([N+](=O)[O-])c2)CC1`, for which the GFP+ MAC1+ double positive was 1% and the normalized GFP-positive differentiation is 43.9% (active).

Regarding `Cc1cc(=O)oc(C)c1C(=O)NCc1ccc(F)cc1`, the GFP+ MAC1+ double positive came to 9.2% and the outcome was inactive.

On to `CCOC(=O)N1CCN(C(=O)C[C@@H]2C[C@@]3(C(=O)OC)CC(C)(C)CC=C3N(Cc3ccco3)C2=O)CC1`, for which the GFP+ MAC1+ double positive is 1.2% and the result was inactive.

Consider `c1ccc2c(CCN3CCNC[C@H]3Cc3cccc4ccccc34)cccc2c1`, for which the GFP+ MAC1+ double positive came out at 6% and the call was inactive.

On to `CN[C@H]1C[C@H]2c3cc(Oc4ccccc4C)ccc3CCN2C(=O)[C@H]1[C@H](C)O`, for which the GFP+ MAC1+ double positive is 0.2% and the compound was classed as inactive.

On to `O=C(Cc1nc2ccccc2[nH]c1=O)c1ccc(Cl)cc1`, for which the GFP+ MAC1+ double positive amounted to 72.3% and the normalized GFP-positive differentiation was 347% (active).

With `CSc1ncccc1C(=O)Nc1ccc2c(c1)OCO2`, the GFP+ MAC1+ double positive was 1% and the outcome was inactive.

`Cc1ccc(S(=O)(=O)NCCSC(C)(C)C)cc1`: the GFP+ MAC1+ double positive was found to be 5.2% and the normalized GFP-positive differentiation was 17.8% (active).

Regarding `O=C(CC[C@H]1O[C@@H](n2ccc(=O)[nH]c2=O)[C@H](O)[C@@H]1O)N[C@H](Cc1ccccc1)C(=O)NCCCN1CCCC1=O`, the GFP+ MAC1+ double positive turned out to be 0.7% and the compound was classed as inactive.

`O=C(C[C@H]1CC[C@H]2[C@@H](COC[C@H](O)CN2C(=O)c2ccccn2)O1)N1CCN(c2ccccc2)CC1`: the GFP+ MAC1+ double positive came out at 2.6% and the outcome was inactive.

Turning to `O=c1oc2ccccc2c(=O)c2ccccc12`, the GFP+ MAC1+ double positive is 1.6% and the call was inactive.

In the case of `COC(=O)Cc1c(-c2[nH]c3ccccc3c2CC(=O)OC)[nH]c2ccccc12`, the GFP+ MAC1+ double positive amounted to 17.1% and the normalized GFP-positive differentiation was 207% (active).

On to `C[C@H]([C@@H](O)[C@@H](O)[C@@H](C)C(C)(C)C)[C@H]1CC[C@H]2C3CC[C@H]4C[C@H](OS(=O)(=O)O)[C@@H](OS(=O)(=O)O)C[C@]4(C)[C@H]3CC[C@]12C` (some centres undefined), for which the GFP+ MAC1+ double positive worked out at 3.3% and the call was inactive.

`Nc1nc2c(Br)ccc(Br)c2cc1C(=O)NCCc1ccccc1`: the GFP+ MAC1+ double positive was 0.7% and the outcome was inactive.

Turning to `CC(=O)c1ccc(S(=O)(=O)N2CCN(c3nc4c(C)c(C)ccc4cc3C#N)CC2)cc1`, the GFP+ MAC1+ double positive stood at 0.3% and the result was inactive.

In the case of `O=S1(=O)CC(N2CCN(CCO)CC2)CN1Cc1cn(Cc2ccc(Cl)cc2)nn1` (centres undefined), the GFP+ MAC1+ double positive is 1.6% and the call was inactive.

`Clc1cccc(Cc2c(-c3cccc(Cl)c3)nc3ccc(Cl)cn23)c1`: the GFP+ MAC1+ double positive is 0.4% and the call was inactive.

Take `O=S1(=O)CC(N2CCC(Cc3ccccc3)CC2)CN1Cc1ccccc1` (centres undefined): the GFP+ MAC1+ double positive turned out to be 1.3% and the result was inactive.

In the case of `CCN1C(=O)[C@@H]2[C@@H]3CN(S(=O)(=O)c4ccccc4C)[C@@H](c4ccc(Cl)cc4)[C@@H]3C(=O)C[C@@H]2C1=O`, the GFP+ MAC1+ double positive amounted to 0.5% and the result was inactive.

On to `CCCCOCCCNC(=O)C[C@@H]1C[C@@]2(C(=O)OCC)CCCC=C2N(CCC2=CCCCC2)C1=O`, for which the GFP+ MAC1+ double positive was determined as 1.7% and the compound was classed as inactive.

Turning to `Cc1cc2nc(-c3ccc(Cl)cc3)c(Cc3cccc(F)c3)n2c(C)c1Br`, the GFP+ MAC1+ double positive amounted to 1.3% and the compound was called inactive.

Consider `CCC(=O)c1ccc(OCC(=O)OCC(=O)NC2CCCCCC2)cc1`, for which the GFP+ MAC1+ double positive stood at 1.4% and the outcome was inactive.

On to `O=C(NCc1cccnc1)c1cc(C2CCCN(C(=O)C3CCCCC3)C2)on1` (centres undefined), for which the GFP+ MAC1+ double positive worked out at 0.6% and the result was inactive.

As to `Cc1nc(Nc2ccc3c(c2)OCCO3)c2nnn(Cc3ccccc3Cl)c2n1`, the GFP+ MAC1+ double positive was 18.1% and the normalized GFP-positive differentiation was 21.9% (active).

As to `COc1ccc(Sc2ccc(NC(=O)c3cccc(Cl)c3)cc2C#N)cc1`, the GFP+ MAC1+ double positive was found to be 1.1% and the result was inactive.

Consider `CCc1c(-c2ccc(F)cc2)ncn1Cc1cccc(-c2ccccc2)c1`, for which the GFP+ MAC1+ double positive amounted to 3.4% and the outcome was inactive.

With `C[C@H](NC(=O)[C@@H]1CCCN1C(=O)[C@@H]1CCCN1C(=O)c1ccccc1)c1ccccc1`, the GFP+ MAC1+ double positive worked out at 0.7% and the outcome was inactive.

Regarding `COC(=O)c1ccc2nc(-c3ccc(F)cc3)c(Cc3ccc(C)cc3)n2c1`, the GFP+ MAC1+ double positive is 0.7% and the compound was classed as inactive.

Take `Nc1[nH]c(C(=O)c2ccccc2)c(-c2ccncc2)c1C(=O)NCc1cccc2ccccc12`: the GFP+ MAC1+ double positive was determined as 1.6% and the call was inactive.

Consider `NC(c1csc(NC(=O)Nc2ccccc2Oc2ccccc2)n1)c1ccccc1Cl` (centres undefined), for which the GFP+ MAC1+ double positive was 0.8% and the result was inactive.

In the case of `CC1=C(C(N)=O)C(c2ccc(F)cc2)n2nc(CCCO)nc2N1` (centres undefined), the GFP+ MAC1+ double positive is 1% and the call was inactive.

Take `Cc1ccc(-c2ccnc3[nH]n(-c4ccccc4)c(=O)c23)cc1`: the GFP+ MAC1+ double positive stood at 0.4% and the normalized GFP-positive differentiation is 17.5% (active).

Take `CCc1ccc(NC(=O)C(=O)NNC(=O)c2cccs2)cc1`: the GFP+ MAC1+ double positive is 1.8% and the compound was called inactive.

`O=C(c1ccccc1)N1CCC(CC2CC(c3ccc(Cl)cc3)=NO2)(C(=O)NCC2CCCCC2)CC1` (centres undefined): the GFP+ MAC1+ double positive worked out at 1.5% and the call was inactive.

As to `Cc1cccc(C)c1NC(=O)COC(=O)c1ccccc1O`, the GFP+ MAC1+ double positive stood at 0.5% and the call was inactive.

Consider `O=C(Nc1cccc(C(F)(F)F)c1)c1ccc(N2CCNCC2)c([N+](=O)[O-])c1`, for which the GFP+ MAC1+ double positive came to 0.4% and the result was inactive.

As for `Cc1cc(O)c(C2(O)C(=O)Nc3ccccc32)cc1C` (centres undefined), the GFP+ MAC1+ double positive is 0.4% and the result was inactive.
